Where “and” joins values, the source holds several entries; their conditions need not be identical. Equal entries are not always repeated. Inconclusive results are not listed. Where a call stands in place of a potency, no number is given. Some compounds were tested as several samples or in several runs, with calls that do not always agree. Calls of active or inactive are those of the source. Calls come from the whole dose curve; as a rule, active = well fitted inhibition curve with a large enough effect; inconclusive = small, poorly fitted or top-dose-only effect; inactive = no such curve, though single readings can be large or run the other way.
Assay: NS1 protein of Zika virus - qHTS assay to identify small molecule inhibitors in human HEK 293 cells (AID 1347053); note: nearly all actives have a fitted effect of over 55% in size
Settings: HEK293 ZIKV MR766 infection, NS1 TR-FRET, 24 h; series mostly up to 46.1 µM; activity change, negative = inhibition: at the top concentration
Excerpt: National Center for Advancing Translational Sciences [NCATS]
Johns Hopkins University School of Medicine
The non-structural 1 (NS1) protein of zika virus is known to associate with the viral replication complex. This cell-based TR-FRET ZIKV NS-1 assay measures the increased NS-1 protein in human HEK 293 cells after a 24-hour Zika virus infection by a TR-FRET assay readout. A decrease in the Time-resolved fluorescence energy transfer (TR-FRET) signal in this assay by small molecule treatment indicates an inhibitory effect of the small molecule on the expression of Zika virus NS1 correlating with Zika virus replication.
HEK 293 cells were cultured in EMEM (ATCC, Cat. # 30-2003) medium with 10% fetal bovine serum (GE healthcare Life Sciences, Cat. # SH30071.03), and 1% Pen/Strep (Gibco, Cat. # 15140-122). Cells were seeded in the assay plate and incubated at 37 C with 5% CO2 for 20 hours. Compounds were added to cells and incubated for one hour before addition of ZIKV MR766 strain solution to cells (MOI = 0.5). After an incubation at 37 C for 24 hours, the reagent mixture of TR-FRET ZIKV NS1 assay using two anti-ZIKV NS1 antibodies was added to assay plates. The TR-FRET signals in assay plates were measured using an Envision plate reader (PerkinElmer). Data were normalized by using the cell-containing wells without ZIKV as a negative control (0% NS-1) and wells containing ZIKV infected cells as a positive control (100% NS-1 level).
Potency is the fitted concentration of half-maximal effect.

Compound	Potency	activity change, negative = inhibition
OC(Cn1cncn1)(Cn1cncn1)c1ccc(F)cc1F	inactive	–
COc1ncnc(NS(=O)(=O)c2ccc(N)cc2)c1OC	–	2.56% (inactive)
COc1cnc(NS(=O)(=O)c2ccc(N)cc2)nc1	inactive	–
C[C@]12C=CC(=O)C=C1CC[C@@H]1[C@@H]2C(=O)C[C@@]2(C)[C@H]1CC[C@]2(O)C(=O)CO	inactive	–
O=C(O)CSCC(=O)NC1CCSC1=O (stereo not given)	inactive	–
O=C(O)CCn1c2c(c3ccccc31)C[C@H](NS(=O)(=O)c1ccc(F)cc1)CC2	inactive	–
CCOC(=O)c1ccc(OC(=O)CCCCCN=C(N)N)cc1	inactive	–
N=C(N)c1ccc(OCCCCCOc2ccc(C(=N)N)cc2)cc1	inactive	–
CC(C)(C#N)c1cc(Cn2cncn2)cc(C(C)(C)C#N)c1	inactive	–
CCn1cc(C(=O)O)c(=O)c2cc(F)c(N3CCNCC3)nc21	inactive	–
Cc1onc(-c2ccccc2Cl)c1C(=O)N[C@@H]1C(=O)N2[C@@H]1SC(C)(C)[C@@H]2C(=O)O	inactive	–
CO[C@@]12[C@H](COC(N)=O)C3=C(C(=O)C(C)=C(N)C3=O)N1C[C@@H]1N[C@@H]12	–	9.48% (inactive)
Nc1ccc(S(=O)(=O)Nc2ccccn2)cc1	inactive	–
C[C@@H](NCCCc1cccc(C(F)(F)F)c1)c1cccc2ccccc12	inactive	–
O=c1oc2c(O)c(O)cc3c(=O)oc4c(O)c(O)cc1c4c23	inactive	–
CCCN[C@H]1CCc2nc(N)sc2C1	inactive	–
O=c1cc(O)c(Cl)c[nH]1	inactive	–
CCCCCCNC(=O)n1cc(F)c(=O)[nH]c1=O	inactive	–
CNNCc1ccc(C(=O)NC(C)C)cc1	inactive	–
Nc1nc(N)c2nc(CNc3ccc(C(=O)NC(CCC(=O)O)C(=O)O)cc3)cnc2n1 (stereo not given)	inactive	–

Compound	Potency	activity change, negative = inhibition
O=C(O)c1cc(=O)[nH]c(=O)[nH]1	inactive	–
O=C(NCC1CN(c2ccc(N3CCOCC3=O)cc2)C(=O)O1)c1ccc(Cl)s1 (stereo not given)	inactive	–
O=C(O)c1cccnc1	inactive	–
COC(c1ccccc1)(c1ccccc1)[C@H](Oc1nc(C)cc(C)n1)C(=O)O	inactive	–
CNS(=O)(=O)Cc1ccc2[nH]cc(CCN(C)C)c2c1	inactive	–
COCCCOc1cc(C[C@@H](C[C@H](N)[C@@H](O)C[C@H](C(=O)NCC(C)(C)C(N)=O)C(C)C)C(C)C)ccc1OC	–	-10.8% (inactive)
CCCCOc1ccc(CC(=O)NO)cc1	inactive	–
CCOC(=O)[C@H](CCc1ccccc1)N[C@H]1CCc2ccccc2N(CC(=O)O)C1=O	–	11.6% (inactive)
CCC(=O)O[C@]1(C(=O)CCl)[C@@H](C)C[C@H]2[C@@H]3CCC4=CC(=O)C=C[C@]4(C)[C@@]3(F)[C@@H](O)C[C@@]21C	inactive	–
CC(C)(Sc1cc(C(C)(C)C)c(O)c(C(C)(C)C)c1)Sc1cc(C(C)(C)C)c(O)c(C(C)(C)C)c1	inactive	–
Cc1nnc(C(=O)NC(C)(C)c2nc(C(=O)NCc3ccc(F)cc3)c(O)c(=O)n2C)o1	inactive	–
CCCc1nc(C)c2c(=O)[nH]c(-c3cc(S(=O)(=O)N4CCN(CC)CC4)ccc3OCC)nn12	inactive and 10.5 µM (active)	–
O=S(=O)(c1cccc2cnccc12)N1CCCNCC1	inactive	–
CC(N)C12CC3CC(CC(C3)C1)C2 (stereo not given)	inactive	–
NC1(c2ccc(-c3nc4ccn5c(=O)[nH]nc5c4cc3-c3ccccc3)cc2)CCC1	9.35 µM (active)	–
CN(CCOc1ccc(CC2SC(=O)NC2=O)cc1)c1ccccn1 (stereo not given)	inactive	–
C1CCC(C(CC2CCCCN2)C2CCCCC2)CC1 (stereo not given)	10 µM (active) and 11.8 µM (active)	–
O=C(N[C@H](CO)[C@H](O)c1ccc([N+](=O)[O-])cc1)C(Cl)Cl	inactive	–
CC1=CC(=O)c2ccccc2C1=O	–	1.88% (inactive)
Cc1cccc(N(C)C(=S)Oc2ccc3ccccc3c2)c1	inactive	–
